Laboratory results from the supplement of paper PMC3334620.
Whole data set: some 33,000 sequences, median “E-score (-0.5 to 0.5)” near -0.012, cut for the highest 2% near 0.27. What follows is part of a selection rich in the highest values, with near analogues and random picks from the rest.

Molecular target: T1, Vhr1 (UniProt P40522)
T1 sequence: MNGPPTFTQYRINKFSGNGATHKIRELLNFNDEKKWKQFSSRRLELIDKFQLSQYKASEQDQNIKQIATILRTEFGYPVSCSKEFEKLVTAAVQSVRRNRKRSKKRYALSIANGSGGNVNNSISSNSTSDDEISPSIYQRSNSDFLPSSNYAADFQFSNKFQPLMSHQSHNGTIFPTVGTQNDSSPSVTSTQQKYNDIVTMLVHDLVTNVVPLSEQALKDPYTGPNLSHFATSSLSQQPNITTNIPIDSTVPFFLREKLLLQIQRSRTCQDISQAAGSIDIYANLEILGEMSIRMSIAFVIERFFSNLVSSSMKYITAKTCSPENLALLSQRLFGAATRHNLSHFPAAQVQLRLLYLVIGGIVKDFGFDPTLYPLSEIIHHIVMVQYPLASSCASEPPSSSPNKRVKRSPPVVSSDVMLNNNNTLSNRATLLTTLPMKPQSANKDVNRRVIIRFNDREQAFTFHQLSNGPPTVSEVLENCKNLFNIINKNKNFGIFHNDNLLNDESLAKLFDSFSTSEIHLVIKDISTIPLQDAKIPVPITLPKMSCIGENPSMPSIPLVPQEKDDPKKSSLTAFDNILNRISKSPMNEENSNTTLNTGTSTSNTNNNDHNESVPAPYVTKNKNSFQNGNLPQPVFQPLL
Assay: PBM E-score (8-mer binding enrichment) (E-score (-0.5 to 0.5)); higher = stronger / more preferred TF binding
Details: protein concentration: 200 nM; construct: GST-full length
Method: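 Universal 'all 10-mer' protein binding microarrays (Agilent AMADID 015681) probed with GST-tagged S. cerevisiae TFs (full-length or DBD) made by in vitro transcription/translation (PURExpress), about 100-200 nM. Bound TF was detected with fluorescent anti-GST. Each ungapped 8-mer (which stands for itself and its reverse complement) is scored by the PBM enrichment score (E-score), a modified Wilcoxon-Mann-Whitney statistic from -0.5 to +0.5, computed with the Universal PBM Analysis Suite. Scale: above 0.35 generally sequence-specific binding.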

Row | Sequence | PBM E-score
1 | TAATCATA | 0.314
2 | AGATCACC | -0.0605
3 | AGTGATAG | -0.0174
4 | GAGGTTAC | 0.0302
5 | CCGAGAGC | -0.0932
6 | ATGTGCGC | -0.0331
7 | AATCACGC | 0.354
8 | GTAGTTGA | 0.277
9 | CGCGACGC | -0.00297
10 | ACATGTGA | 0.0459
11 | ACGACTGG | 0.0415
12 | ATGATTAA | 0.264
13 | GCCTTCAC | -0.0812
14 | GCCCGCCA | 0.13
15 | GATCACGC | 0.193
16 | ACGACTCG | 0.327
17 | ATTGTTTC | 0.217
18 | CGAGATTA | 0.0687
19 | ATGCTGGA | -0.001
20 | CACCAGAC | 0.309
21 | ACAGTCAC | 0.242
22 | AACGCGTC | -0.137
23 | CATGGTTC | 0.364
24 | AGTCGGCA | 0.282
25 | CAGTCGCC | 0.147

Row | Sequence | PBM E-score
26 | GCGACTTA | -0.104
27 | GATATACA | 0.113
28 | CAAGACTC | 0.295
29 | CGGAGCGA | 0.0369
30 | CGGGTGAC | 0.143
31 | AGTAGGCA | 0.154
32 | GATTCTCA | 0.078
33 | AGCAGTCA | 0.256
34 | CGAGACTC | 0.309
35 | CTAATATA | -0.0362
36 | ACATATCA | 0.281
37 | CCACACAC | 0.143
38 | ACGGCGAA | 0.0608
39 | CCCAATCG | -0.00353
40 | TGGATCCA | -0.0454
41 | CATGAATC | 0.31
42 | CAATCAGC | 0.193
43 | AAGAGGTA | 0.0122
44 | CAGATAAG | -0.0755
45 | AATCTAGA | -0.14
46 | TCACACCA | 0.17
47 | CGTCAGGC | -0.213
48 | TATAGTGA | -0.0332
49 | ATACTCAA | 0.178
50 | GAGTCGGA | 0.416

Row | Sequence | PBM E-score
51 | AGTCAGAG | 0.386
52 | GGGATGAA | -0.00977
53 | ATGATTCC | 0.445
54 | ATGATACA | 0.289
55 | CGTCATTC | 0.177
56 | TCATATGA | 0.381
57 | CACCCTCA | 0.0412
58 | CCGCGCAA | -0.026
59 | AATCATAA | 0.131
60 | GTACATAC | 0.119
61 | CCAGTCAG | 0.0854
62 | CGACTGTC | 0.102
63 | AGAAAATG | -0.163
64 | GGCGCGCA | 0.121
65 | ATACATAA | 0.135
66 | AATGATGC | 0.0924
67 | AAGCTAGT | -0.0022
68 | CGGAGTGC | 0.139
69 | ATCTCAGA | 0.00554
70 | AGTCACCA | 0.426
71 | AATCATAT | 0.296
72 | GAAGATAA | -0.0175
73 | CAAGGGCA | -0.168
74 | AATAAAGC | -0.176
75 | CAATCAAA | -0.008

Row | Sequence | PBM E-score
76 | GTTGACTA | 0.261
77 | AATCACGA | 0.159
78 | GGAGAAAA | -0.292
79 | AAACCTAA | -0.0619
80 | ATTCGATG | 0.0921
81 | GAGTATGA | 0.228
82 | AGTCGCCG | 0.246
83 | ATGGAGTC | 0.433
84 | GTCGTCTA | -0.0586
85 | ACTCTCAG | -0.0997
86 | AGTCAACG | 0.278
87 | CACACACG | 0.272
88 | GTCTTCAC | -0.058
89 | ACATATCG | 0.191
90 | CAACTCAG | 0.0745
91 | GCTAGTCA | 0.284
92 | GAGGCGGC | 0.0803
93 | AATGAGCC | -0.00477
94 | AATACAGG | 0.111
95 | CTGTGTAA | 0.134
96 | AGTATGAC | 0.311
97 | CTATATAC | 0.241
98 | AGTAGTCC | 0.0701
99 | CAAGAATC | 0.179
100 | ACTTGTTG | -0.0998

Row | Sequence | PBM E-score
101 | CACGACTG | 0.178
102 | ACCGCGCC | -0.0598
103 | CATGGACC | -0.0938
104 | AACTAGTT | -0.125
105 | GCTCCGAC | 0.0683
106 | AGTCGCCA | 0.233
107 | AAGTTCGG | -0.155
108 | CCAGTCCG | -0.0813
109 | CCCCCTAC | -0.185
110 | GCTAATCA | 0.262
111 | AGGGTCGA | 0.158
112 | CTTAACCC | -0.213
113 | GCCATGAA | 0.0605
114 | CTCATAAC | 0.00985
115 | ATGATGAC | 0.303
116 | AAATCATG | 0.29
117 | ATGATTGC | 0.345
118 | AAGTCATA | 0.316
119 | CAGGAATG | 0.0121
120 | CGCGGCTA | -0.0223
121 | CGCGAATC | 0.193
122 | AACTGGCT | -0.204
123 | CAAGACGA | -0.109
124 | GCGACTAC | 0.341
125 | CATTGGCG | 0.00375

Row | Sequence | PBM E-score
126 | GTTTATAA | -0.168
127 | ACTGGTCG | 0.0753
128 | AACTAAAT | -0.0313
129 | GATAGTAA | 0.0876
130 | CGTCAGCC | 0.044
131 | ACACAGCT | 0.127
132 | ACCAGTCT | 0.0104
133 | ACATAGTA | 0.188
134 | GTCCTTAA | -0.00154
135 | ATCTCATC | 0.0646
136 | CCTGTGCA | -0.0814
137 | CTGAGTTC | 0.0461
138 | CAATCATA | 0.317
139 | AGTCACAT | 0.402
140 | ACTCGCTG | 0.0751
141 | ACGCACAT | 0.0403
142 | GACATCAC | 0.0237
143 | CAAATTGA | -0.124
144 | ATGCTTGA | 0.0306
145 | ATGATTTA | 0.295
146 | ACAATATC | 0.0645
147 | CAGAGTTC | -0.0458
148 | TATGATGA | 0.286
149 | CCCAACCC | 0.118
150 | CACGGCGG | 0.102

Row | Sequence | PBM E-score
151 | AATGACTC | 0.463
152 | ATTCGGTG | 0.106
153 | ATAACTCG | 0.0214
154 | CTCACTCA | 0.0981
155 | ACACATAA | 0.119
156 | TCAGTTAA | -0.108
157 | CTAGTCAG | 0.247
158 | AGGATGAC | 0.112
159 | CAAATCAG | -0.0128
160 | GGTACTTA | -0.103
161 | CATTCGCG | 0.279
162 | ACACATAG | 0.102
163 | CAAGACTA | -0.0514
164 | ACAGTGGA | -0.0091
165 | CATTCACG | -0.114
166 | GCCTTATA | -0.0741
167 | TCAAGTCA | 0.111
168 | ACTCGGAG | 0.29
169 | ATCACCCA | 0.223
170 | CGAGCAGA | 0.0217
171 | CATCCGAG | 0.15
172 | AGCGCACA | 0.00461
173 | ACTCACCG | 0.309
174 | ACTGTAGA | 0.0811
175 | AAAATTCA | -0.128

Row | Sequence | PBM E-score
176 | AGGGGCGC | 0.0808
177 | CTTAATCA | 0.214
178 | TAGAGTAA | -0.082
179 | ACATGACG | -0.0758
180 | GCTGAGCC | 0.28
181 | GACTAACA | 0.354
182 | ATAGACGG | 0.00408
183 | CCCGCCGC | 0.36
184 | ACACTTCG | 0.0579
185 | CATCATGG | 0.152
186 | GAGTCGGC | 0.411
187 | TGACTCAA | 0.468
188 | AGGGTGGG | 0.282
189 | ATATATAT | 0.324
190 | AGTTTGAT | 0.0522
191 | AACGACTC | 0.292
192 | CATGTATC | 0.18
193 | AACCAATT | 0.0547
194 | GCAGTCAA | 0.0401
195 | CAAATCAA | 0.0775
196 | GGGAGGAC | -0.0865
197 | GGTGTCCA | -0.0191
198 | ATGTGTGG | 0.08
199 | AAGGCAGC | -0.132
200 | AGTCACCG | 0.418

Row | Sequence | PBM E-score
201 | ATACATAG | 0.108
202 | GCGCGCAA | 0.3
203 | CGATTCAG | 0.12
204 | GCGCTGGA | 0.168
205 | GTGAATCA | 0.394
206 | AAGTCGCA | 0.173
207 | ATGAACCG | 0.0189
208 | GGGGGTGA | 0.132
209 | ATGTAGTA | 0.0473
210 | AGAATCCT | -0.231
211 | ACTTCTGG | -0.04
212 | CATGCATC | 0.28
213 | CGTCTCCA | 0.149
214 | AAAGTAGG | -0.0386
215 | AGCCATTG | 0.172
216 | CACAGCCC | -0.0755
217 | AGTCGCAG | 0.24
218 | CAGTTGCG | 0.107
219 | GGCCATAC | 0.0276
220 | AGATGACA | 0.0194
221 | CAAGTAAG | -0.123
222 | AAACCAGT | 0.0233
223 | CATGATAA | 0.108
224 | AACTCGCC | 0.00825
225 | AGAGTCAG | 0.399
